# In ChEMBL document CHEMBL4513216, “Probing the Open Global Health Chemical Diversity Library for Multistage-Active Starting Points for Next-Generation Antimalarials” (ACS Infect Dis, 2020):
# About 2,100 (3.2%) of roughly 65,000 compounds showed an effect of 50% or more. The median lay at about -52%. For the sample, strong results were picked, then their nearest neighbours and some compounds at random.
# Tested on: Plasmodium falciparum
# Test: Screen against P. falciparum Asexual Blood Stage (ABS), at 5uM
# Type: functional, Dd2
# Conditions: tested at 5 uM
row,Compound,INHIBITION [%]
1,COc1ccc(F)cc1-c1ccccc1CC1CNCCNC1=O (centres undefined),51.7
2,Cc1cc(F)ccc1CN1CCCC2(C1)OCCO2,-67.8
3,c1cnnc(N2CCCC2CNCc2nc(-c3ccco3)no2)c1 (centres undefined),50.5
4,O=C(c1cc(-c2ccn(CC3CC3)n2)n2ccccc12)N1CCOCC1,69.5
5,COc1ccc(CC2(CO)CCN(c3cc(C(N)=O)ccn3)CC2)cc1,-129
6,COCCN1CCN(Cc2cccc(C(=O)N(C)C)c2)CC1,7.48
7,CC(C)N1CCOCC2(CCCN(C(=O)c3cncn3C)C2)C1 (centres undefined),-78.3
8,CC(C(=O)N1CCN(Cc2ccc(C#N)cc2)CC1)n1ccnc1 (centres undefined),-162
9,CCN1CCCC(CN(C)c2nccc(-c3ccc(C)nc3C)n2)C1 (centres undefined),26.3
10,Clc1cccc(Cl)c1CNCCOc1ccccn1,-77.7
11,COCC(=O)N1C[C@@H](CN2CCCN(C)CC2)[C@@H](CO)C1,-37.6
12,c1coc(-c2nnc(CN3CCCC(CN4CCCCCC4)C3)o2)c1 (centres undefined),-67.1
13,Cc1ccc(CS(=O)(=O)NCc2ccco2)cc1,-31.4
14,CCCOc1c(Cl)cc(C(=O)N2CCOC23CCN(C)CC3)cc1Cl,-5.1
15,CC(C)n1nc(CN(C)C)c2c1CN(CC1CC1)CC2,-87.1
16,CN(C)CCO[C@@H]1CC[C@H]2[C@H]1OCCN2C(=O)c1ccnnc1,-24.7
17,Cc1nn(C)cc1CN1CCC(C2Nc3ccccc3S(=O)(=O)N2)CC1 (centres undefined),-123
18,O=C(c1ccc2[nH]ccc2c1)N1Cc2nc(CN3CCCCC3)oc2C1,-72.8
19,O=C(NCc1nncn1-c1ccccc1)C1CCCCC1,-107
20,Cc1ccc(C(=O)N2CCCCC2CN(C)C)cc1 (centres undefined),-58.9
21,CC(=O)c1c(C)nn(CC(=O)Nc2ccc(F)cc2)c1C,-44.1
22,COc1cc(CNc2cnn(C)c2)cc2c1OCCO2,-181
23,Cc1cnn(CCNCc2ccc(OCc3noc(C)n3)cc2)c1,-14.8
24,Cc1cc(N(Cc2ccccn2)C2CC2)n2nc(C(F)(F)F)nc2n1,-61.2
25,CCOC(=O)c1nc(COc2ccc(CC(N)=O)cc2)no1,-26
26,CCc1cnc(CN(C(C)=O)C2CCN(Cc3nccn3C)C2)o1 (centres undefined),51.5

row,Compound,INHIBITION [%]
1,Cc1cnn(CC2CN(CC(=O)Nc3cccnc3)CCO2)c1 (centres undefined),-66
2,Cc1nc(C)c(C)c(N2CCC(NCCOc3ccccc3)CC2)n1,63.1
3,O=C1C(NCc2nnc3n2CCCC3)CCN1c1ccccc1Cl (centres undefined),-35.2
4,CCCS(=O)(=O)N1CCC(NC(=O)c2cc3ccccc3s2)CC1,7.92
5,Cc1ccc(CN(Cc2ccncc2)C2CC(C)(C)NC(C)(C)C2)o1,66.9
6,CN(Cc1cccnc1)[C@@H]1CN(Cc2cnn(C)c2)[C@@H]2CCCO[C@H]12,-11.9
7,CN1CCNCC(Cc2cnc3ccccc3c2)C1 (centres undefined),-67.9
8,COC(=O)COc1cc(NCc2c(C)noc2C)c(Cl)cc1C,-49.6
9,CCC(=O)N1CCN(C(=O)CCn2cccn2)CC1,-114
10,CCS(=O)(=O)N1CC(=O)N(Cc2ccccc2OC)CC(O)C1 (centres undefined),-105
11,CC(NCc1cnc(N2CCOCC2)nc1)c1ccc(Cl)s1 (centres undefined),-25.9
12,COc1ccccc1C1(CNCc2cccc(C#N)c2)CCOCC1,66.9
13,CCN(C)S(=O)(=O)NCC1CCN(Cc2ccccc2C)CC1,11.6
14,N#Cc1cccc(OCCN2CCCC2C(=O)NC2CC2)c1 (centres undefined),-14.2
15,N[C@@H]1c2ccccc2C2(CCN(c3ncccc3C(F)(F)F)CC2)[C@H]1O,-6.42
16,Cc1ccc(CN(CCCn2ccnc2)Cc2cc(F)ccc2F)s1,68.8
17,CCN1CCN(c2ccc(F)cc2C(C)NCc2nc(C)no2)CC1 (centres undefined),7.98
18,COCCN1C[C@@H]2CN(C(=O)CC3CC3)C[C@@H]2C1=O,53.5
19,CCN1CCCC1CN(CCN(C)C)S(=O)(=O)c1ccc(C#N)cc1 (centres undefined),59.7
20,Clc1ccc(C(CNCc2ccncc2)n2cccn2)cc1 (centres undefined),-50.1
21,COc1cccc(CC2CCCN2Cc2nccn2C)c1 (centres undefined),52
22,Cc1cc(C(=O)N2CCN(C)CC2)nn1CC(=O)NCc1cccs1,-139
23,Cc1ccc(NC2(C(=O)N3CCn4cncc4C3)CCCCC2)cc1C,64.5
24,CN1CC2(CCC1=O)CCN(CC[C@@H](O)c1ccccc1)CC2,-14
25,CN(CCOCC(F)(F)F)CC1CCN(CCO)CC1,19.4
26,COCC(=O)N1C[C@H]2CN(Cc3cccc(F)c3)C(=O)[C@H]2C1,-63.1

row,Compound,INHIBITION [%]
1,Cc1nc(N2CCC3(CCOC3)C2)c2cc[nH]c2n1 (centres undefined),-21.2
2,O=C(N1CCOCC1)N1CCC2(CC1)CN(c1ccccn1)CCO2,-99.6
3,COc1cc(CN2CCCC2c2cccc(F)c2)cc(OC)c1OC (centres undefined),28.2
4,Cc1cc2n(n1)CC(CNCc1ccc(OCC3CC3)nc1)CN2 (centres undefined),-101
5,COc1c(CNC2(c3noc(C)n3)CCC2)c(C)nn1C,-55.5
6,COc1c(CNC2CCOc3c(Cl)cccc32)c(C(C)C)nn1C (centres undefined),-60.2
7,O=C(Nc1ccccc1Cn1cccn1)N1CCCC(N2CCCC2)C1 (centres undefined),-31.7
8,C[C@@H]1CN(CCC(=O)N(C)Cc2ccccc2)CC[C@@]1(O)C1CCC1,22.8
9,CNCC(=O)N1CCC(c2ccnc(Nc3ccc(C)cn3)n2)C1 (centres undefined),-163
10,COCC(=O)N1CCC2(C1)c1ccccc1S(=O)(=O)N2C (centres undefined),-58.6
11,Oc1cc(-c2ccsc2)nc(C2CCN(Cc3cccnc3)CC2)n1,-96.9
12,Cn1cc(CN2CCCCC2c2ccc(-c3cccc(Cl)c3)nc2)cn1 (centres undefined),55.3
13,CC(=O)NCCN1CCC(c2cccs2)CC1,6.31
14,Cc1ccc([C@]2(O)CC[C@H]3CN(Cc4cccc(F)c4F)C[C@H]32)nc1,45.8
15,CNC(=O)c1cn2cc(-c3cccc(Cl)c3)n(CC3CC3)c(=O)c2n1,19.5
16,CCSc1ncc(-c2cc(C3CCC3)nc(N)c2C#N)cn1,-28.9
17,COCCOCC(=O)N1C[C@@H]2CC[C@H](Oc3ccccc3Cl)[C@@H]2C1,-103
18,COc1ccc(CN2CCCn3cnc(COC(C)C)c3C2)cc1,-12.6
19,Cc1cc(C)n(CC2CCCN2C(=O)c2c(C)noc2C)n1 (centres undefined),-97.8
20,Cc1cccc(-n2ncc3c2CCCC3NCC(C)(C)CO)c1C (centres undefined),-58.1
21,CN(C)C(=O)c1cnc2n1CCN(Cc1ccc3c(c1)OCO3)C2,24.3
22,Cn1ccnc1CN1CCC2(CC1)CC(Oc1cccnc1)C2,-85.4
23,CCCN1Cc2ccccc2NC(=O)C12CCNC2 (centres undefined),-23.5
24,CNC(=O)CN1CCCC(Cc2ccccc2OC)C1 (centres undefined),61.9
25,CC(C)N(C)Cc1cnc2n1CCN(C(=O)c1cccs1)C2,62.6
26,Cc1cc(C)n(C2CN(CC(O)COc3ccc(F)cc3)C2)n1 (centres undefined),-18.8

row,Compound,INHIBITION [%]
1,COc1cc(CCC(=O)NCC2CCCN2C)ccc1OCC(F)(F)F (centres undefined),43.4
2,O=C(N[C@@H]1CCCNC1)C1(Oc2ccc(Cl)cc2)CCNCC1,-14.3
3,NC(=O)c1cccc(C2CCN(c3ncccn3)CC2)n1,-58
4,CC(=O)N1CCN(C(=O)C[C@@H]2C[C@@H](C(C)C)[C@H](CC#N)C=C2C)CC1,53.5
5,Cc1ccc(NC(=O)CC2NC(N3CCc4ccccc43)=NC2=O)cc1 (centres undefined),-135
6,O=C(O)c1nnn(-c2ccccc2)c1-c1ccncc1,-32.3
7,COCC(=O)N1CCc2ccccc2C12CCNCC2,-52
8,CS(=O)(=O)NCCCN1CCCC1c1ccccc1 (centres undefined),-93.1
9,O=C(NCC(=O)N1CCCC1)c1nn(-c2ccccc2F)cc1O,-120
10,O=C(O)CN1CCC(F)(F)C2(CCN(c3ccccc3)C2)C1 (centres undefined),67.6
11,Cc1cc(NCc2cc3n(n2)CCCN(C(=O)C2CCC2)C3)nc(N)n1,-79.3
12,CC(CNC(=O)c1cc(Cl)ccc1F)N1CCCC1 (centres undefined),12.4
13,CSCC(CCO)NC(=O)Nc1cc(F)ccc1C (centres undefined),-130
14,CC(C)(O)CCc1ccc(C(=O)N2Cc3cnn(CCO)c3C2)cc1,-86.5
15,CCCS(=O)(=O)N1C[C@@H]2CN(Cc3cnn(C)c3)CCO[C@@H]2C1,-67.3
16,CC(O)CNCc1ccccc1C(F)(F)F (centres undefined),-46.2
17,CC(C)(O)CSCCNCc1ccc(Cl)c2cccnc12,67.7
18,CC(=O)N1CCCC1c1cccc(Cc2ccccc2F)n1 (centres undefined),-89.4
19,Cc1csc2ncnc(N3CCC(Cn4cc(C(C)(C)O)nn4)CC3)c12,-46.7
20,Cc1ccc2ncccc2c1CN1CC[C@H](N(C)C)[C@H](CCC(=O)O)C1,-3.92
21,Cc1cccc(N2CCOCC3(C2)CN(c2ccccc2)C(=O)CO3)n1 (centres undefined),-58.1
22,COc1ccc(F)cc1-c1ccccc1CC1(C(=O)O)CCOCC1,-130
23,Cc1cc2c(cc1Cl)C=CC1(CCN(CC(=O)N3CCCC3)CC1)O2,59.9
24,O=C(Cc1cccc(Cl)c1)N[C@@H]1CCNC[C@H]1O,-75.4
25,Cc1c[nH]c(C2CCCN(C(=O)CCc3c(C)n[nH]c3C)C2)n1 (centres undefined),-98.1
26,Cc1ccc2c(c1)CCC21CCN(C(=O)CO)CC1,-19.8
